Consider 40 compounds from PubChem BioAssay (NCATS).

Each structure is given as a SMILES string. A number with no mark means an inactive call. Calls come from the whole dose curve; as a rule, active = well fitted curve in the direction sought with a large enough effect; inconclusive = small, poorly fitted or top-dose-only effect, or another doubt; inactive = no such curve, though single readings can be large or run the other way. Numbered stars: 1 amine (or outer) side, 2 acyl side, 3 side chain; on linkers, the order of the positions; unused ones are H or OH. Square brackets hold non-standard residues; d marks the D form. Peptide text beside a SMILES is read from it. ξ: configuration not given here. X1 = CCCCCCCCCC(=O)[C@H](C(=O)[*:2])[C@@H]1CNC(=O)[C@@H](N[*:1])CS1; X4 = O=C(C1CC2(c3ccc(O)cc3)c3ccccc3NC2N1[*:1])[*:2]; ξW = NC(Cc1c[nH]c2ccccc12)C(=O)O; ξY = NC(Cc1ccc(O)cc1)C(=O)O

The nature of the experiment: Inflammasome Signaling qHTS Counterscreen: IL-1-beta AlphaLISA counterscreen against the NCATS CANVASS Library (AID 1347381).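 Note: cell-free check with purified IL-1β in medium and no THP-1 cells; 0% is about no effect.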 The following applies: Purified IL-1beta AlphaLISA signal interference counterscreen; series mostly up to 57.5 µM; activity change, negative = inhibition: at the top concentration. The source says:
Natural products and their derivatives continue to be wellsprings of nascent therapeutic potential. However, many laboratories have limited resources for biological evaluation, leaving their previously isolated or synthesized compounds largely or completely untested. To address this issue, the Canvass library of natural products was assembled (https://tripod.nih.gov/canvass), in collaboration with academic and industry researchers, for quantitative high-throughput screening (qHTS) across a diverse set of cell-based and biochemical assays. The pure (>85% purity by liquid chromatography/mass spectrometry [LC/MS]) Canvass library of 346 natural products were submitted by 45 academic laboratories and companies around the world. We collected pure natural products to circumvent deconvolution and structure elucidation due to time and resource limitations. The library was formatted into 1536-well plates and evaluated in 50 qHTS (in an 11-pnt concentration series) bioassays with broad scope of disease-relevant mechanisms. The resulting data set from 50 different assays was then systematically analyzed to identify overall trends and specific natural products with interesting biological activities. Reported herein are the results of each individual qHTS and their corresponding assay protocol. A qHTS assay, based on AlphaLISA technology, was developed to screen the NCATS CANVASS library to look for novel inflammasome inhibitors. The assay detects IL-1B using AlphaLISA anti-IL-1B acceptor and donor beads. Human THP-1 cells were incubated with Canvass compound for 1 hr, followed by stimulation with lipopolysaccharide and ATP to induce inflammasome activation. […] National Center for Advancing Translational Sciences (NCATS), Rockville, MD National Institute of Health (NIH), Bethesda, Maryland
IL-1-beta-counterscreen qHTS protocol: 1. Four microliter of cell culture media (low control, columns 3-4) with 4 pg purified IL-1-beta (high control; columns 1-2 and 5-48) were dispensed into a 1536-well, solid white, tissue culture-treated assay plates using the BioRapTR dispenser. 2. 23 nL of compounds (in DMSO solution) or vehicle control (DMSO) were pin transferred into the assay plates using the Kalypsis pin-tool equipped with a 1536 well pin heads. 3. 1.5 uL AlphaLISA reagent 1 (6 ug/mL anti-IL-1-beta AlphaLISA acceptor beads + 0.6 nM anti-IL-1-beta biotinylated antibody final concentrations) was added using the BioRapTR dispenser. 4. The assay plates were incubated at room temperature for 1 hour. 5. 1.5 uL of AlphaLISA reagent 2 (24 ug/ml AlphaLISA SA-Donor beads, final concentration) was then added to the assay plates followed by a 30 min in the dark incubation at room temperature. 6. The AlphaLISA signal was read by the EnVision plate reader (PerkinElmer) using a 680 nm excitation and 615 nm emission filters.
For the compound `CC1C(=O)C23CCC1C[C@]21O[C@@H]2C(C)(C)C=CC(=O)[C@@]23COC1=O` (stereo not given in full), the “activity change, negative = inhibition” value is -5.09%.
The value for `COc1cc(/C=C2/C(=O)N(c3ccc(O)cc3C(=O)O)[C@H](c3ccc(O)c(OC)c3)C2C(=O)Nc2ccc(O)cc2C(=O)O)ccc1O` (stereo not given in full) was -7.42%; that for `CN1C(=O)C2C(N=CN2C)N(C)C1=O` (stereo not given) was 9.42%; that for `CC[C@H](C)[C@H](NC(=O)C(Cc1ccc(O)cc1)NC(=O)C(Cc1c[nH]c2ccccc12)NC(=O)[C@H](C)N)C(=O)N1C(C(=O)NC(Cc2ccc(O)cc2)C(=O)O)CC2(c3ccc(O)cc3)c3ccccc3NC12` (stereo not given in full) (H-A[ξW][ξY]I[X4][ξY]-OH) was 10.1%.
As to `Oc1ccc([C@H]2Oc3ccc(/C=C/c4cc(O)cc(O)c4)cc3C2c2cc(O)cc(O)c2)cc1` (stereo not given in full), the “activity change, negative = inhibition” value is -2.81%.
On to `CCCCCCCCCCCCCCC[C@H](O)C[C@@H](O)C[C@@H](O)C[C@@H](O)C[C@@H](O)C[C@H]1CC=CC(=O)O1`, for which the “activity change, negative = inhibition” value is 13.3%.
On to `C[C@@]12CCC[C@@](C)(C(=O)O)[C@H]1CC[C@]13C[C@H]4C[C@H](O[C@@]4(C)C1)[C@H]32`, for which the “activity change, negative = inhibition” value is -1.49%.
The same measure for `O=c1cc(-c2ccc(O)c(O[C@@H]3O[C@H](CO)[C@@H](O)[C@H](O)[C@H]3O)c2)oc2cc(O[C@@H]3O[C@H](CO)[C@@H](O)[C@H](O)[C@H]3O)cc(O)c12`: -2.1%; for `C=C1[C@H]2CC[C@@]3(C=CC(=O)[C@@](C)(CCC(=O)Nc4c(O)ccc(C(=O)O)c4O)C3C2)[C@H]1O` (stereo not given in full): 2.53%.
For the compound `C/C1=C\CC(=O)/C=C/C=C\c2csc(n2)[C@@H](C)NC(=O)C[C@@](S)([C@@H](C)C(=O)O)CC1`, the “activity change, negative = inhibition” value is -8.36%.
The same measure for `C[C@@H]1O[C@H](c2c(O)cc(O)c3c(=O)cc(-c4ccc(O)cc4)oc23)[C@H](O)[C@H](O)[C@H]1O`: 5.13%.
For the compound `C=C1C(=O)C[C@H]2C[C@@H]1[C@]2(C)CCC=C(C)C`, the “activity change, negative = inhibition” value was 7.18%.
On to `COc1c(O)cc2oc(-c3ccccc3)cc(=O)c2c1O`, for which the “activity change, negative = inhibition” value was -14%.
Consider `C=C(C)CC[C@H](Cc1c(O)cc(O)c2c1O[C@H](c1ccc(O)cc1O)CC2=O)C(=C)C`, for which the “activity change, negative = inhibition” value is -6.89%.
Turning to `CN1C(=O)[C@]23SS[C@@]1(C)C(=O)N2[C@H]1Nc2ccccc2[C@]1(c1c[nH]c2ccccc12)[C@@H]3O`, the “activity change, negative = inhibition” value is -0.0675%.
For the compound `CO[C@@H]1[C@H](O)[C@@H](C)O[C@@H](OC[C@@H]2C(C)OC(=O)/C=C/[C@H](C)C(O[C@@H]3O[C@H](C)CC4(OC(=O)O[C@@H]4C)C3O)[C@@H](C)CC(C)C(=O)CC[C@H]3OC23)[C@@H]1OC` (stereo not given in full), the “activity change, negative = inhibition” value is -5.5%.
The value for `CCC1=C2CCCN3C(=O)O[C@H]([C@H]1OC(C)=O)[C@H]23` was 2.63%; that for `CC1(C)CC[C@]2(C(=O)O)CC[C@]3(C)C(=CC[C@@H]4[C@@]5(C)C[C@@H](O)[C@H](O)C(C)(C)[C@@H]5CC[C@]43C)[C@@H]2C1` was 6.68%.
As for `Oc1ccc(C2c3c(O)cc(O)cc3[C@@H]3C(c4ccc(O)cc4)c4c(O)cc(O)cc4[C@H]23)cc1` (stereo not given in full), the “activity change, negative = inhibition” value is -6.88%.
On to `O=C(O)CC1OC(=O)c2c(O)cccc21` (stereo not given), for which the “activity change, negative = inhibition” value was 4.1%.
For the compound `COc1ccc([C@@H]2c3cc(OC)c(OC)cc3C(=O)[C@H](C)C2C)cc1OC` (stereo not given in full), the activity change, negative = inhibition is -8.6% [at 11.5 µM].
In the case of `C=C1/C=C\C(CCC)=C\c2csc(n2)C(C)NC(=O)C[C@@]2(CC(=O)O)CCC(=C)[C@H](C1)S2` (stereo not given in full), the “activity change, negative = inhibition” value was -2.6%.
The value for `CCCCCCCCCC(=O)[C@@H]1C(=O)N[C@@H](CC(C)C)C(=O)N[C@H](C)C(=O)N2CCC[C@H]2C(=O)N[C@@H](C(C)C)C(=O)N[C@H]2CS[C@H]1CNC2=O` (cyclo(L[dA]PV[X1])) was 4.79%; that for `CO[C@H]1/C=C/CC[C@@H](S[C@@H]2O[C@H](CO)[C@@H](O)[C@H](O)[C@H]2O)CC(=O)O[C@@H](/C(C)=C/[C@H](C)C(=O)CCCC2CC(=O)NC(=O)C2)[C@@H](C)[C@@H]1O` was -1.99%; that for `C/C1=C/[C@@H](C)[C@H](O)C/C=C/CC/C=C/C(=O)O[C@@H]1[C@H](C)C(=O)/C=C/CC1CC(=O)NC(=O)C1` was 5.22%.
The same measure for `O=C(O)[C@@]12COC3(O)C1CCN1CC[C@H]3[C@@H]1c1c2[nH]c2ccccc12`: 8.88%; for `CN1CCc2cc3c(c4c2[C@H]1[C@@H](O)c1ccccc1-4)OCO3`: -13.7%; for `CC12C[C@]3(O)O[C@@H](O1)[C@]1(COC(=O)c4ccccc4)[C@@H]3CC21OC1OC(CO)C(O)C(O)C1O` (stereo not given in full): 4.87%.
On to `C[C@@]12CCC[C@@](C)(C(=O)O)[C@H]1C[C@@H](O)[C@]13C[C@H]4C[C@H](O[C@@]4(C)C1)[C@@H]23`, for which the “activity change, negative = inhibition” value is 8.35%.
As for `C=C1C(=O)O[C@H]2C[C@H](C)[C@@H]3CC(=O)C(C)=C3[C@H](O)[C@H]12`, the “activity change, negative = inhibition” value is -0.25%.
For `CC(=O)[C@@H]1[C@@H](O)C[C@H]2[C@]3(C)CC[C@H]4C(C)(C)CCC[C@]4(CO)[C@H]3C[C@H]3OC(=O)[C@@H]1[C@@]32C`, the “activity change, negative = inhibition” value is -6.88%.
Regarding `C[C@@H]1C(=O)[C@]23CC[C@H]1C[C@]21O[C@H]2C(C)(C)C=CC(=O)[C@@]23COC1=O`, the “activity change, negative = inhibition” value is -9.17%.
As for `COc1cc(/C=C/C(=O)O)ccc1O`, the “activity change, negative = inhibition” value is 4.58%.
On to `CO[C@@H]1C[C@@H](C[C@H]2CC[C@H](C)[C@H]([C@@H](C)C(=O)O)O2)O[C@]2(O[C@](C)([C@H]3CC[C@@](C)([C@@H]4O[C@@H]([C@H]5O[C@](C)(O)[C@H](C)C[C@@H]5C)C[C@@H]4C)O3)C[C@H]2C)[C@@H]1C`, for which the “activity change, negative = inhibition” value is -3.34%.
`O=Cc1ccc2n1C[C@@]1(C[C@H](O)[C@H](O)CO1)OC2`: the “activity change, negative = inhibition” value is 7.6%.
Take `C[C@]12CC[C@]3(C1)[C@H](CC2=O)CC(OC(=O)c1ccccc1)[C@H]1[C@@](CO)(C(=O)O)CCC[C@@]13C` (stereo not given in full): the “activity change, negative = inhibition” value was -12.6%.
For the compound `CS/C=C/C(N)=O`, the “activity change, negative = inhibition” value was 3.14%.
The same measure for `C=C[C@]1(C)CC[C@@H]([C@H](C)C(=O)OCC)O1`: -3.34% [at 34.3 µM].
In the case of `CC1=CC2=C[C@H](C)C[C@@]23OC(=C(C)C3=O)CC(C)(C)/C=C/C1=O`, the “activity change, negative = inhibition” value was -8.26%.
The same measure for `COc1ccc(CCCc2cc(O)c(OC)c(O)c2)c(O)c1O`: 1.48%.
